Rows were chosen to be rich in hits. Some 21% of all compounds tested hit in one or more screens of this group.
DT40 TDP1 no CPT – qHTS for Inhibitors of human tyrosyl-DNA phosphodiesterase 1 (TDP1): qHTS in cells in absence of CPT. DT40 Tdp1-/- hTDP1 cells, no CPT, ATP luminescence, 48 h. Potency, µM (top dose mostly 46.2 µM), for inactives: at the highest dose activity change, negative = growth inhibition, actives largely listed as inhibitors. 420,000 tested, 15% active. AID 686978, 2013; also: potency is read from the fitted curve at half-maximal effect; % is scaled to controls: 0 for no effect and ±100 for the full control effect; nearly all actives have a fitted effect of over 55% in size
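Luminescent ATP content (CellTiter-Glo) served as the growth readout. Knockout chicken DT40 cells expressing human TDP1 were exposed to compounds without camptothecin for a minimum 48 hr at 37 °C.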
D3 antag – antagonists of human D3 dopamine receptor; 360,000 tested, 2.5% active; max response, negative = inhibition, %; D3R cells, DiscoveRx beta-arrestin luminescence, antagonist mode; stronger effect = lower value; in the data active = max response below about -50%; inconclusive = no clear call, values can overlap the other calls; also: % is scaled to controls: 0 for no effect and ±100 for the full control effect
Target sequence (P35462 whole entry, looked up): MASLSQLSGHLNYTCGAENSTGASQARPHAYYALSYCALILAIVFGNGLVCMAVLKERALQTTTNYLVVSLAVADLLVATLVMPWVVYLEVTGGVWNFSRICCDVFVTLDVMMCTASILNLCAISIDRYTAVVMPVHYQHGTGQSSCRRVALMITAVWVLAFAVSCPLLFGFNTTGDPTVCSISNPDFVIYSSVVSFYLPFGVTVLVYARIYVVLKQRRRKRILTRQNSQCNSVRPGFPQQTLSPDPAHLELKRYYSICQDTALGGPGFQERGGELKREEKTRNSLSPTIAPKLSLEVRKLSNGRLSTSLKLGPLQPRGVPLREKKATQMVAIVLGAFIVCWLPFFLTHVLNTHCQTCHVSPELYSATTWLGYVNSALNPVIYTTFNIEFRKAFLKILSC
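Cells plated overnight at 1500 cells/well, then exposed to library compounds with dopamine controls for 90 minutes at 37 degrees C. DiscoveRx reagent added for 30–60 minutes at room temperature; luminescence read, quantitative HTS format.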
IL1B secr inh – inhibitors of inflammasome signaling (IL-1 beta secretion). THP-1 LPS/ATP IL-1B secretion, AlphaLISA, 16 h; stronger effect = lower value. 360,000 tested, 4.7% active. activity change, % at 57.5 µM; in the data active = activity change below about -50%; inconclusive = mostly about -30% to -49%; also: % is scaled to controls: 0 for no effect and ±100 for the full control effect
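THP-1 cells pretreated 1 hr with compounds (up to 57.5 uM final), then stimulated with LPS (250 ng/mL final) plus ATP (1.25 mM final); secreted IL-1B measured by AlphaLISA after 16 hr, decreased signal indicating inhibition.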
ClpP mod – qHTS Assay for Activators of ClpP; purified B. subtilis ClpP, FRET peptide cleavage, 20 min; Potency, µM (titrated, usually from 57.5 µM), inactives show at the top dose activity change, negative = active; 340,000 tested, 1.9% active; active = well fitted falling curve with a large enough effect; inconclusive = small, poorly fitted or top-dose-only effect; inactive = no such curve, though single readings can be large or run the other way; also: potency is read from the fitted curve at half-maximal effect; the source files actives as falling curves though it sought activators and does not explain the sign; nearly all actives have a fitted effect of over 65% in size
Target sequence (P80244 whole entry, looked up): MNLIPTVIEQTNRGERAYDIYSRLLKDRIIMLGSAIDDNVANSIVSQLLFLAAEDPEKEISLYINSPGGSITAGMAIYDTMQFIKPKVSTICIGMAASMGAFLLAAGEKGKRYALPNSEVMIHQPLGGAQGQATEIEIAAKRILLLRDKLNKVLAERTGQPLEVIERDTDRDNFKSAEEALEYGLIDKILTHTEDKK
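ClpP 10 microg/mL final, pH 8 Tris/KCl buffer with BSA, glycerol, Tween-20; compound pinned in; FRET-FV substrate; RT 20 min; Ex320/Em430; ΔFRET vs ADEP 5.8 microM, DMSO, no enzyme.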
DT40 TDP1 CPT – DT40-hTDP1 cell growth loss with CPT. chicken DT40 Tdp1-/-;hTDP1 cells + 20 nM CPT, ATP luminescence, 48 h. 420,000 tested, 12% active. AID 686979. Potency, µM (highest dose often 46.2 µM), inactives show at the highest dose activity change, negative = growth inhibition, hits mostly inhibitors; also: potency is read from the fitted curve at half-maximal effect; % is scaled to controls: 0 for no effect and ±100 for the full control effect; nearly all actives have a fitted effect of over 55% in size
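Chicken DT40 Tdp1-/- cells stably complemented with human TDP1 were seeded at 400 cells/well in medium containing 20 nM camptothecin, exposed to pin-transferred compounds, and grown at 37 °C for at least 48 hr. Viability was read as ATP luminescence.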
D3 ag – activates the human D3 dopamine receptor; P35462; D3R DiscoveRx beta-arrestin cells, luminescence, 90 min; max activation, %; 410,000 tested, 0.58% active; AID 652048; in the data active = max activation above about 30%; also: 0% is about no effect
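Agonist mode: compounds and dopamine controls were applied to plated cells for 90 min at 37 degrees C after an overnight attachment at 1500 cells/well. Luminescent read-out followed 30 - 60 minutes at room temperature with DiscoveRx detection reagent.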
* = called active by the depositor; ? = inconclusive; · = not tested or not shown. Unless noted, calls follow the shape of the dose curve; as a rule, active = well fitted inhibition curve with a large enough effect; inconclusive = small, poorly fitted or top-dose-only effect; inactive = flat fitted curve, though single readings scatter.

SMILES	DT40 TDP1 no CPT	D3 antag	IL1B secr inh	ClpP mod	DT40 TDP1 CPT	D3 ag
COc1cccc(NC(=O)CCc2nnc3n(Cc4ccccc4Cl)c(=O)c4ccccc4n23)c1	?	·	·	0%	16µM*	10
Oc1ccc(N=Nc2n[nH]c(-c3ccccc3)n2)cc1	?	13	17	-3%	-3%	-5
COc1ccc(/C=C2/SC(=S)N(CCCC(=O)Nc3cccc(O)c3)C2=O)cc1	?	-24	-79*	·	?	-8
COc1cc2nc(Cl)nc(N3CCCCC3)c2cc1OC	26µM*	-20	-61*	·	-15%	-1
COc1ccccc1CNC(=O)CCC1N=C2c3ccccc3N=C(SCC(=O)Nc3ccc(F)cc3)N2C1=O (stereo unspecified)	-24%	·	·	0%	-25%	-8
CC/C(=N\NC(=S)Nc1cc(C)ccc1C)c1ccc(OC(F)F)cc1	16µM*	-19	0	1%	?	-7
CCOc1ccc(C(=O)NCc2nc3cccnc3n2Cc2cccc(OC)c2)cc1	-19%	·	·	-1%	-17%	2
CC(C)CC1CCCCC1OC(=O)C[N+]1(C)CCCCC1 (stereo unspecified)	10µM*	7	-19	·	?	-7
CCN(CC)c1ccc(-n2c(C)c(C(C)=O)c(C(C)=O)c2C)cc1	10µM*	17	-2	0%	23µM*	5
O=C(c1cc(=O)[nH]c2ccccc12)N1CCN(Cc2ccc3c(c2)OCO3)CC1	-5%	24	1	-22%	-8%	0
Oc1c(N=NC(=S)Nc2ccccc2F)c2ccccc2n1Cc1ccccc1	5.8µM*	-13	-8	1%	7.3µM*	-16
CCOc1ccc(C(=O)Nc2nnc(S(=O)(=O)N(CC)c3ccccc3C)s2)cc1	?	·	·	-2%	?	-21
Cc1cccn2c(=O)cc(CSc3nnc(NC(=O)COc4ccccc4)s3)nc12	-13%	·	·	1%	4%	-3
O=C(Cn1c(-c2ccccc2)noc1=O)Nc1ccc(N2CCCCCC2)cc1	18µM*	-16	3	0%	16µM*	-1
CC(C)(C)n1cnc2cc(NCc3ccc(Br)cc3)ccc21	?	13	?	·	?	-7
Cc1ccc(NC(=O)C2C3CCCCC32)cc1[N+](=O)[O-] (stereo unspecified)	0%	-19	7	0%	-29%	-4
CCC(C)N1C(=O)/C(=C/c2c(NCCCOC(C)C)nc3c(C)cccn3c2=O)SC1=S (stereo unspecified)	9.2µM*	25	-16	-6%	?	3
Cn1nc(C(C)(C)C)cc1C(=O)Sc1cccc(Br)c1	10µM*	5	-81*	·	3.7µM*	-2
COc1ccc(CCNc2ncnc3c2nnn3C)cc1	21µM*	·	·	2%	16µM*	-2
CCC(CC)C(=O)Nc1cccc(C(=O)Nc2ccc(OC)cc2[N+](=O)[O-])c1	-12%	17	2	0%	-22%	5
Cc1cc(C)cc(N2CC(c3nc(-c4cccc(Cl)c4)no3)CC2=O)c1 (stereo unspecified)	-27%	·	·	-2%	?	18
O=[N+]([O-])c1ccc(N2CCN(c3ccccc3Cl)CC2)cn1	21µM*	2	-1	·	18µM*	3
COc1ccc(OC)c(NC(=O)[C@H](CSCc2ccccc2)N2Cc3ccccc3C2=O)c1	?	·	·	0%	21µM*	3
CCOC(=O)C1(Cc2cccc(OC)c2)CCN(Cc2cnc(SC)nc2)CC1	?	-17	7	·	-27%	-8
Cc1ccc(CCNC(=O)c2cn(C)c3ccc(S(=O)(=O)N(C)C4CCCCC4)cc3c2=O)cc1	-4%	·	·	-1%	4%	4
SMILES	DT40 TDP1 no CPT	D3 antag	IL1B secr inh	ClpP mod	DT40 TDP1 CPT	D3 ag
CC1c2ccccc2-c2ccccc2N1C (stereo unspecified)	?	-7	-3	2%	-23%	4
CCOC(=O)[C@@H]1[C@H]2COc3cc(OC)ccc3[C@@H]2N2C(=O)N(c3ccc(C(F)(F)F)cc3)C(=O)[C@]12C	21µM*	5	-2	0%	23µM*	46*
CN(c1cccc(NC(=O)c2ccc(Cl)c(S(=O)(=O)Nc3ccccc3)c2)c1)S(C)(=O)=O	16µM*	53	-8	-2%	?	52*
CCCCc1ccc(-n2nc3ccc(NC(=O)c4cc5ccccc5o4)cc3n2)cc1	10µM*	·	·	4%	?	-28
O=C1/C(=C\c2ccccn2)SC(=S)N1Nc1ncc(C(F)(F)F)cc1Cl	-29%	-5	-7	1%	-27%	5
COc1ccccc1N1CCN(C(=O)c2cnc(N3CCOCC3)c3ccccc23)CC1	16µM*	·	·	-16%	?	2
CCCCn1cnc2c(sc3nc4c(cc32)CSC(C)(C)C4)c1=O	?	29	-7	-3%	?	-4
O=C(NC(=S)N1CCN(c2ccc([N+](=O)[O-])cc2Cl)CC1)c1ccco1	16µM*	-4	11	2%	21µM*	4
N#Cc1c(-c2ccc(Br)cc2)cc(-c2cccnc2)nc1N	-8%	-17	-9	-3%	-12%	-11
CCOc1ccc(NC(=O)Cc2ccccc2)cc1	?	1	-7	-3%	-3%	-4
O/C=c1\ccc2cccc3nc(C(F)(F)F)nc1c23	21µM*	35	-1	-5%	10µM*	8
Cc1csc(NC(=O)c2cccs2)n1	-23%	10	2	0%	-15%	0
CCN(CC)Cc1nc2c(c(=O)[nH]1)C(CC)(CC)Cc1ccccc1-2	?	-19	-7	-2%	?	-3
O=C(NC(=O)N1CCCc2ccccc21)c1ccccc1	-21%	3	26	·	-21%	5
Cc1cc(NC(=O)CSc2ncc(C(=O)Nc3ccc(F)cc3)c(=O)n2C)no1	-13%	·	·	?	-10%	4
CCCNC(=O)c1c(N)n(-c2cccc(OC)c2)c2nc3ccccc3nc12	?	75	-71*	20µM*	?	4

Compound activity deposited in PubChem by National Center for Advancing Translational Sciences (NCATS).
